An excerpt weighted towards active compounds, which were near 19% of everything screened.
IL1B secr inh: inhibitors of inflammasome signaling (IL-1 beta secretion) | THP-1 LPS/ATP IL-1B secretion, AlphaLISA, 16 h; active compounds read low | activity change, % at 57.5 µM | 360,000 tested, 4.7% active; in the data active = activity change below about -50%; inconclusive = mostly about -30% to -49%
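THP-1 cells pretreated 1 hr with compounds (up to 57.5 uM final), then stimulated with LPS (250 ng/mL final) plus ATP (1.25 mM final); secreted IL-1B measured by AlphaLISA after 16 hr, decreased signal indicating inhibition.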
TDP1 cell noCPT: qHTS for Inhibitors of human tyrosyl-DNA phosphodiesterase 1 (TDP1): qHTS in cells in absence of CPT | AID 686978, 2013 | Potency, µM (series often up to 46.2 µM), for the others: at the highest dose activity change, negative = growth inhibition, most hits filed as inhibitors | 420,000 tested, 15% active | DT40 Tdp1-/- hTDP1 cells, no CPT, ATP luminescence, 48 h; note: potency is the fitted concentration of half-maximal effect; nearly all actives have a fitted effect of over 55% in size
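Chicken DT40 Tdp1-/- cells stably complemented with human TDP1 were seeded at 400 cells/well with DMSO in place of 20 nM camptothecin. After compound pinning, cells grew at least 48 hr at 37 °C; viability read by CellTiter-Glo luminescence.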
HT1080 IDH1KD tx: kills HT-1080 cells with IDH1 knockdown. HT-1080 IDH1 knockdown viability, ATP luminescence, 48 h. Potency, µM (highest dose often 46.1 µM), for the others: at the top dose activity, negative = toxicity, hits mostly cytotoxic. 360,000 tested, 2% active. AID 686971;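 note: potency is the fitted concentration of half-maximal effect; 0% = DMSO wells and -100% = cell-free medium wells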
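Assay cells: HT-1080 with IDH1 knockdown, 750 per well, RPMI/5% FBS. Exposure: 48 h at 37 °C following 2 h pre-incubation. Read: CellTiter-Glo luminescence; fitted concentration-response, curve class assigned.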
DT40 TDP1 CPT: growth inhibition of DT40 Tdp1-/-;hTDP1 cells with camptothecin (screen for TDP1 inhibitors) | Potency, µM (doses to about 46.2 µM), inactives show top-dose activity change, negative = growth inhibition, most hits filed as inhibitors | 420,000 tested, 12% active | chicken DT40 Tdp1-/-;hTDP1 cells + 20 nM CPT, ATP luminescence, 48 h | AID 686979; note: potency is the fitted concentration of half-maximal effect; nearly all actives have a fitted effect of over 55% in size
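Chicken DT40 Tdp1-/- cells complemented with human TDP1, 400 cells/well, exposed to compounds plus 20 nM camptothecin for at least 48 h at 37 C; viability read as ATP content by CellTiter-Glo luminescence.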
HT1080-NT tox: kills 2HG-producing HT-1080-NT fibrosarcoma cells; HT-1080-NT fibrosarcoma viability, CellTiter-Glo ATP luminescence, 48 h; Potency, µM (series often up to 46.1 µM), for the others: at the top dose activity, negative = less viability, actives largely listed as cytotoxic; 360,000 tested, 1.6% active; AID 686970;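 note: NT is the 2HG producing partner of a matched IDH1 knockdown line; potency is the fitted concentration of half-maximal effect; 0% = DMSO-treated cells and -100% = media-only wells without cells; nearly all actives have a fitted effect of over 55% in size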
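750 cells/well, RPMI + 5% FBS; 2 h settle, compound pin-transfer, 48 h at 37 degrees C. CellTiter-Glo 10 min RT, luminescence. Normalized to DMSO and media-only wells.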
ELG1 repair inh: inhibitors of ELG1-dependent DNA repair in HEK293T cells; HEK293T ELG1-luciferase reporter, luminescence, 16 h; DNA damage induced by 5-fluorouridine; Potency, µM (doses to about 46.1 µM), for inactives: at the highest dose activity change, negative = inhibition, hits mostly inhibitors; 330,000 tested, 2.3% active; note: potency is the fitted concentration of half-maximal effect; nearly all actives have a fitted effect of over 55% in size
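HEK293T cells expressing luciferase-tagged ELG1 (2,000/well) received 5-Fluorouridine plus compound or DMSO for 16 hr at 37 °C. Luciferase was read by ONE-Glo luminescence after 30 min at room temperature.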
ELG1 FLuc counter: luciferase inhibition in cell-free luciferin readout for ELG1 hits. shares compounds with ELG1 repair inh. cell-free firefly luciferase luminescence counter-screen, ViewLux. Potency, µM (titrated, usually from 46.1 µM), for inactives: top-dose activity change, negative = inhibition, actives largely listed as inhibitors. 350 tested, 3% active; note: potency is the fitted concentration of half-maximal effect
ELG1-Luc inh: human ELG1 repair inhibition, luciferase-tagged ELG1 confirmation. Potency, µM (titrated, usually from 46.1 µM), inactives show at the highest dose activity change, negative = inhibition, most hits filed as inhibitors. HEK293T ELG1-luciferase levels, luminescence; cells co-treated with 5-fluorouridine. shares compounds with ELG1 repair inh. 670 tested, 68% active; note: potency is the fitted concentration of half-maximal effect; nearly all actives have a fitted effect of over 55% in size
Target sequence (Q96QE3 whole entry, looked up): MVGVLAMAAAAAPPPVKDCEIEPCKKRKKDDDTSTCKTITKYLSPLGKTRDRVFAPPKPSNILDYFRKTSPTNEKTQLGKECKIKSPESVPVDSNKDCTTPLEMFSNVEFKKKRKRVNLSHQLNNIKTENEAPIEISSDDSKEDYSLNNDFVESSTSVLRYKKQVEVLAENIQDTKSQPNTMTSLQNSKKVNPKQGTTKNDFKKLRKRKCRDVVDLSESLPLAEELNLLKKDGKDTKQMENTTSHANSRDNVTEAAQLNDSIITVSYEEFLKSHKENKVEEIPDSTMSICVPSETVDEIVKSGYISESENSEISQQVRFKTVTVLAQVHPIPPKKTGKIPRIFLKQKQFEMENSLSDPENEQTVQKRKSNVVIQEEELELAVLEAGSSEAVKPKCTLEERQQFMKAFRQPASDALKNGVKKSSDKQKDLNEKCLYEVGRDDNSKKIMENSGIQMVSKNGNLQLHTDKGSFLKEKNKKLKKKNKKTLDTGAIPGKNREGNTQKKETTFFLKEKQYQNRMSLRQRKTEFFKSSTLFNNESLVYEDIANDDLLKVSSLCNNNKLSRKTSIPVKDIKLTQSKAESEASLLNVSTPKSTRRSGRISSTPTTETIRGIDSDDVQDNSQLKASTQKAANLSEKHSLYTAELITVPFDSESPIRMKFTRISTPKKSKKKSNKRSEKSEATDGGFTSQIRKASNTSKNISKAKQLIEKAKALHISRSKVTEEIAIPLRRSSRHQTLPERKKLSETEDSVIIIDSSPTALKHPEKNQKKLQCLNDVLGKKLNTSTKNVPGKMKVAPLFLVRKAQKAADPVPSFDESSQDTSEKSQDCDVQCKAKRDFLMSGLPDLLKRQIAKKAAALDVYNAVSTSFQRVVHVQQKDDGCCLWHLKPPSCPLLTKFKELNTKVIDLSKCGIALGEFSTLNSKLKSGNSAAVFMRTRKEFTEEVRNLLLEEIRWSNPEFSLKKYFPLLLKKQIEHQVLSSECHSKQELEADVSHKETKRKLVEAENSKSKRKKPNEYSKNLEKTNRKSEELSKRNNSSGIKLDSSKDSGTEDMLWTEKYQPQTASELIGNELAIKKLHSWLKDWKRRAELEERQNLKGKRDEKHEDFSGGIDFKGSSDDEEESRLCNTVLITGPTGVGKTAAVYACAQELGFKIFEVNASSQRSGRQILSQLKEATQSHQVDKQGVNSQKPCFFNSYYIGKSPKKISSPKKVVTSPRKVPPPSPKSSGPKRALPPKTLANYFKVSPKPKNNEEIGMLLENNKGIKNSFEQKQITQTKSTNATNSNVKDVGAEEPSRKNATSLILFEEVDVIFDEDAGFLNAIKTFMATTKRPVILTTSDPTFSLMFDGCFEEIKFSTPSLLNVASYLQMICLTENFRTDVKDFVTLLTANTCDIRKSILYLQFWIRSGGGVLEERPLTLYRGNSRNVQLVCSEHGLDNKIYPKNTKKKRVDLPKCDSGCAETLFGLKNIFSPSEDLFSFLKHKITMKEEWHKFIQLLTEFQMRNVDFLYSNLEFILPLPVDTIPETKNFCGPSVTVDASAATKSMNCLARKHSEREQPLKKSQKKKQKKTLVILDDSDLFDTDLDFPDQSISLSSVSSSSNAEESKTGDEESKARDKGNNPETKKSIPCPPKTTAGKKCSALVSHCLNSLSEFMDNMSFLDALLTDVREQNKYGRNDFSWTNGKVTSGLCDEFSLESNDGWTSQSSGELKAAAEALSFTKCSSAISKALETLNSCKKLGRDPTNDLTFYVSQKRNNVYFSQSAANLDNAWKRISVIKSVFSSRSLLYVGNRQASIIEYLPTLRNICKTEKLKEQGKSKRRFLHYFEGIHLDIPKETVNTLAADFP
ELG1 MMS Luc: MMS-stimulated human ELG1 repair inhibition, confirmed; shares compounds with ELG1 repair inh; HEK293T luciferase-tagged ELG1 level, MMS stimulated; Potency, µM (series often up to 46.1 µM), inactives show at the highest dose activity change, negative = inhibition, most hits filed as inhibitors; 670 tested, 53% active; note: potency is the fitted concentration of half-maximal effect; nearly all actives have a fitted effect of over 60% in size
ELG1 5FU viab: confirmation of ELG1 repair inhibitors: viability with 5FU. shares compounds with ELG1 repair inh. cell viability with 5-FU, ELG1-dependent repair. Potency, µM (titrated, usually from 46.1 µM), for the others: top-dose activity change, negative = viability loss, most hits filed as cytotoxic. 670 tested, under 10 active;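 note: ELG1-luc HEK293T cells cotreated with 5-fluorouridine at 10 µM final; potency is the fitted concentration of half-maximal effect; viability measured 16 h after compound addition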
ELG1 MMS viab: confirmation of ELG1 repair inhibitors: viability with MMS; shares compounds with ELG1 repair inh; Cell viability with MMS, ELG1-dependent DNA repair; Potency, µM (titrated, usually from 46.1 µM), for inactives: at the top dose activity change, negative = viability loss, actives largely listed as cytotoxic; 670 tested, 33% active; AID 624251;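 note: ELG1-luc HEK293T cells co-treated with 10 µM MMS; potency is the fitted concentration of half-maximal effect; viability read 16 h after compound addition; nearly all actives have a fitted effect of over 60% in size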
ELG1 unstim viab: affects unstimulated cell viability, ELG1 hit counter-screen; shares compounds with ELG1 repair inh; cell viability counter-screen, unstimulated, luminescence; Potency, µM (highest dose often 45.9 µM), for inactives: at the top dose activity change, negative = loss of viability, hits mostly cytotoxic; 900 tested, 8% active;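 note: potency is the fitted concentration of half-maximal effect; compound exposure lasted 16 hours before reading; nearly all actives have a fitted effect of over 55% in size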
FLuc enzyme: firefly luciferase inhibition counter-screen; 350 tested, 10% active; purified firefly luciferase, luminescence counter-screen; shares compounds with ELG1 repair inh; Potency, µM (top dose mostly 57.5 µM), for the others: at the highest dose activity, negative = inhibition, hits mostly inhibitors; note: potency is the fitted concentration of half-maximal effect
An asterisk follows results filed as active; ? = inconclusive; . = not tested or not shown; ! = a repeat was not active; [ ] = remark or other dose. Unless noted, calls come from the whole dose curve; as a rule, active = well fitted curve in the direction sought with a large enough effect; inconclusive = small, poorly fitted or top-dose-only effect, or another doubt; inactive = no such curve, though single readings can be large; an effect the other way counts as inactive or inconclusive. Unless noted, % is set by controls: 0 for no effect and ±100 for the full control effect.

SMILES | IL1B secr inh | TDP1 cell noCPT | HT1080 IDH1KD tx | DT40 TDP1 CPT | HT1080-NT tox | ELG1 repair inh | others
Cc1ccc(O)cc1 | . | 3.5% | . | ? | . | .
Cc1c(C=C2C(=O)NC(=O)NC2=O)c(=O)n(-c2ccccc2)n1C | 6.4 | 5.8% | 17.0% | 19.0% | 14.7% | 5.5%
CC(C)(C)n1nnnc1C(CCc1ccccc1)N1CCC(n2c(=O)[nH]c3ccccc32)CC1 (configuration not stated) | ? | 13µM* | ? | 13µM* | ? | .
Cn1cc(NC(=O)CCl)cn1 | -101.5* | ? | ? | ? | ? | 7.7%
CC(=O)OCC1=C[C@H]2[C@@H]3C(C)(C)[C@]3(OC(=O)Cc3ccccc3)C[C@@H](C)[C@]2(O)[C@@H]2C=C(C)C(=O)[C@@]2(O)C1 | . | . | . | . | . | . | ELG1 unstim viab=?
Cc1ccc([C@@H]2CC(=O)[C@@H]3CN(S(=O)(=O)c4ccccc4C)[C@H](c4ccc(Cl)cc4)C[C@@H]3N2S(=O)(=O)c2ccc(C)cc2)cc1 | 49.5 | 25.9µM* | -0.9% | ? | 2.5% | .
CC(C)(C)N1CC(C(=O)c2ccccc2)C1c1ccccc1 (configuration not stated) | -80.2* | -3.0% | ? | -21.1% | -6.7% | .
Oc1ccc(Cl)cc1Sc1cc(Cl)ccc1O | -100.8* | 18.4µM* | 20.6µM* | 18.4µM* | 20.6µM* | .
CCN1C(=O)/C(=C/c2ccc3c(c2)CCN3CCCCl)C(=O)NC1=S | -18.7 | 23.1µM* | 5.2% | ? | 13.7% | 17.4%
C[C@]12CCC3[C@@H](CC[C@@H]4C[C@H](O)CC[C@]34C)[C@@H]1CCC2=O (some centres not stated) | 16.2 | ? | -2.2% | ? | 13.2% | 13.5%
C=C(C)CSc1nc2ncc(Cl)cc2[nH]1 | 8.2 | -1.4% | -4.4% | -9.0% | 1.7% | ?
C[C@@H]1C[C@H](C)C[C@H](C)[C@@H](O)CC(=O)O[C@H]([C@H]2CCC[C@H]2C(=O)O)C/C=C/C=C(/C#N)[C@H](O)[C@@H](C)C1 | . | . | . | . | . | . | ELG1 FLuc counter=?;ELG1-Luc inh=0.397µM*;ELG1 MMS Luc=0.792µM*;ELG1 5FU viab=?;ELG1 MMS viab=6.29µM*;ELG1 unstim viab=?;FLuc enzyme=4.5%
CC(=O)O[C@H]1C[C@@H](O[C@@H]2[C@H](C)O[C@H](O[C@@H]3[C@H](C)O[C@H](O[C@@H]4CC[C@@]5(C)[C@@H](CC[C@]6(C)[C@]5(C)C[C@H](O)[C@]5(C)[C@@H](C7=CC(=O)OC7)CC[C@@]56O)C4)C[C@@H]3O)C[C@@H]2O)O[C@@H](C)[C@H]1O[C@H]1O[C@@H](CO)[C@@H](O)[C@@H](O)[C@@H]1O | . | . | . | . | . | . | ELG1 FLuc counter=?;ELG1-Luc inh=1.07µM*;ELG1 MMS Luc=0.6µM*;ELG1 5FU viab=?;ELG1 MMS viab=1.69µM*;ELG1 unstim viab=?;FLuc enzyme=3.1%[35.2 µM]
CC(C)[C@]12O[C@H]1[C@@H]1O[C@]13[C@]1(O[C@H]1C[C@H]1C4=C(CC[C@@]13C)C(=O)OC4)[C@@H]2O | . | 0.153µM* | . | 0.121µM* | . | .
c1ccc(CCN2CCCCC2)nc1 | 22.9 | -7.6% | -1.7% | 8.6% | -1.3% | .
Cc1c2cnn(CC(=O)N3CCC4(CC3)OCCO4)c(=O)c2c(C)n1Cc1ccccc1 | 2.2 | ? | 3.3% | -6.9% | 2.2% | -9.0%
C[C@H]1C(=O)O[C@@H]2CCN3CC=C(COC(=O)[C@](C)(O)[C@]1(C)O)[C@H]23 | 3.7 | ? | 7.8% | 11.6µM*! | 23.0% | -1.9%
C=C[C@@H]1C2=CCOC(=O)C2=CO[C@H]1O[C@@H]1O[C@H](CO)[C@@H](O)[C@H](O)[C@H]1O | 7.9 | 6.3% | 7.9% | 11.8% | 10.7% | 9.3%
C=CCCC1(CC)C(=O)NC(=S)NC1=O | 0.4 | -12.1% | 14.7% | -3.1% | 11.3% | .
C1=CC(Cc2cncs2)c2ccccc21 (configuration not stated) | 22.3 | 3.1% | 10.3% | 7.1% | 0.0% | ?
COc1cc2c(cc1OC)C1C(=O)c3c(cc4c(c3O)C=CC(C)(C)O4)OC1CO2 (configuration not stated) | . | 0.731µM* | . | 1.3µM* | . | . | ELG1 FLuc counter=-2.8%;ELG1-Luc inh=?;ELG1 MMS Luc=0.706µM*;ELG1 5FU viab=-3.5%;ELG1 MMS viab=0.792µM*;ELG1 unstim viab=?;FLuc enzyme=?

Screening data as filed in PubChem.
